RmlCD inh 1536: blocks M. tuberculosis RmlC and RmlD coupled enzymes. P9WH09+P9WH11. RmlC+RmlD coupled enzyme assay, percent inhibition; primary screen in compound mixtures. inhibition, % at 3.6 µM. hit rate 0.03% among 160,000; in the data active = inhibition mostly above about 34%, no sharp cut-off
Target sequence (P9WH09 whole entry, looked up): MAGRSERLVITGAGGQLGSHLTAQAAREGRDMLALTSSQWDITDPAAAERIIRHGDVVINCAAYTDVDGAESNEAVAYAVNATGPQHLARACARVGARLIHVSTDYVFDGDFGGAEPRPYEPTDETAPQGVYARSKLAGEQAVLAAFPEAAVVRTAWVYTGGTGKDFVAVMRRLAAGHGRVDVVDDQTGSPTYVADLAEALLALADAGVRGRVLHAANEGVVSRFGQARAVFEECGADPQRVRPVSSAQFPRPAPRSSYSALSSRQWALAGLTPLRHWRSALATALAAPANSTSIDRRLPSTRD
Target sequence (P9WH11 whole entry, looked up): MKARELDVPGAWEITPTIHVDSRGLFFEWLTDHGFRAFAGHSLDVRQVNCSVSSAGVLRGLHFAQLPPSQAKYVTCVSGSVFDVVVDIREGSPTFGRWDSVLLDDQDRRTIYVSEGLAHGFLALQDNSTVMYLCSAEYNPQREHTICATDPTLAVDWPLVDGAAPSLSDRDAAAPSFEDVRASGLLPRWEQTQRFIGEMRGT
YopH PTP inh: YopH (Yersinia) phosphatase inhibition. fluorescence Ex485/Em525. hit rate 0.16% among 140,000. inhibition, % (concentration not given with the values); in the data active = inhibition above about 50%
Numbers stand for hits; - = inactive; . = no result shown. Only a selection was taken, and hits are over-represented in it overall.

SMILES	RmlCD inh 1536	YopH PTP inh
CCOC(=O)C(NC(=O)NCc1ccc(F)cc1)(OCC)C(F)(F)F (configuration not stated)	-	-
CN1CCN(NC(=O)c2ccc(F)cc2)CC1	-	-
O=C(CSc1ncn[nH]1)c1ccc2c(c1)OCCO2	-	-
N#Cc1c(N)n(CCNC(=O)c2ccccc2)c2nc3ccccc3nc12	.	-
CC(=C/C(=O)O)/C=C/c1ccc([N+](=O)[O-])cc1	-	-
CCOc1ccc(N(Cc2ccccc2F)C2=NC3CS(=O)(=O)CC3S2)cc1 (configuration not stated)	-	.
CCN(CC)c1ccc(NC(=O)c2cc(OC)cc(OC)c2)c(C)c1	-	-
COCCCNC(=O)CC(NS(=O)(=O)c1ccc(F)cc1)c1ccc(OC)cc1 (configuration not stated)	-	68.2
CN(C)/C=N/c1ncc(-c2ncc(C(F)(F)F)cc2Cl)cn1	-	.
O=C(CCS(=O)(=O)c1cccs1)Nc1ccc(C(=O)NC2CCCC2)cc1	-	.
COc1ccccc1-c1c(C)oc2c(CN3CCN(CCO)CC3)c(O)ccc2c1=O	56.3	-
Cc1cc(NC(=S)NC(=O)/C=C/c2ccc(S(=O)(=O)N3CCOCC3)cc2)ccc1Br	-	.
CCCc1[nH]n(-c2ccc([N+](=O)[O-])cc2)c(=O)c1C(C)=NCc1ccncc1	-	.
CCCn1c(=O)c(C(=O)OCC)c(O)c2cc(Br)ccc21	-	.
O=C(NN=c1c(=O)c2ccccc2c1=O)c1ccccc1	-	68.3
O=C(NCCN1CCCOC1=O)C(=O)NCCN1CCCOC1=O	-	.
O=C(O)C1OC(Oc2cc3oc(-c4ccccc4)cc(=O)c3c(O)c2O)C(O)C(O)C1O (configuration not stated)	.	53.2
O=C(CN1CCc2ccccc21)NC(=O)NC1CCCCC1	-	.
O=C(O)C/C=C(/NC(=O)OCc1ccccc1)C(=O)OCc1ccccc1	-	.
CC(C)(C)c1cc(OC(=O)c2ccncc2)ccc1O	.	56.8
O=C1NC(=O)/C(=C\c2ccc(OCc3cccc([N+](=O)[O-])c3)cc2)N1	-	.
CC(=O)Nc1nonc1-c1nc2ccccc2n1CCC(C)C	-	-
CCOC(=O)c1c2c(n(C)c1COC)C(=O)C(=O)c1ccc(Br)cc1-2	.	80.1
COc1ccc(CCN2C(=O)c3ccncc3C2=O)cc1OC	-	51.5
CC(=O)N(C)c1ccc(C(O)(C(F)(F)F)C(F)(F)F)cc1	-	.
SMILES	RmlCD inh 1536	YopH PTP inh
CCOC(=O)CC(=O)CSc1nc(CC)c(C)cc1C#N	35.7	.
CN(C)/C=N/NC(=O)c1ccccc1	-	.
COc1ccc(CN2C(=O)c3ccccc3C(/C=N/OCc3ccc(Cl)cc3)C2=O)cc1 (configuration not stated)	-	-
COC(=O)CCC(=O)Oc1ccc(OC(=O)CCC(=O)OC)cc1	.	59.1
COc1c(OC2OC(C(=O)O)C(O)C(O)C2O)cc(O)c2c(=O)cc(-c3ccccc3)oc12 (configuration not stated)	.	-
CCN1CCN(CCCOc2ccc(-c3ccccc3)cc2)CC1	-	54.8
CCOC(=O)c1oc2ccccc2c1CSc1nnnn1-c1ccc(OC)cc1	-	-
Cc1ccc(-n2c(-c3ccncc3)nnc2-c2cccs2)cc1	.	-
Oc1ccc(Nc2nc3ccccc3nc2Nc2ccc(O)cc2)cc1	-	70.5
O=c1[nH]nc(Sc2ncnc3sccc23)n1CCc1ccccc1	-	-
O=C1C=Cc2ccccc2C1=O	.	62.5
O=C(N/N=C/c1ccc(F)c(F)c1)c1cc2c(s1)-c1ccccc1CC2	-	-
O=C(CSc1ncn[nH]1)c1ccc2c(c1)OCO2	-	57.4
COC(=O)CCC(=O)Nc1ccc(NC(=O)CCC(=O)OC)cc1	.	-
Cc1[nH]n(-c2nc(-c3ccccc3F)cc(=O)[nH]2)c(=O)c1CCO	-	.
O=C(CN1C(=O)COc2ccc(S(=O)(=O)N3CCOCC3)cc21)NCc1ccco1	-	.
O=C(O)c1ccc(-c2nc3ccccc3[nH]2)cc1	95.3	-
O=C1CCCCC1c1cccc2ccccc12 (configuration not stated)	-	-
Cc1noc(C)c1COC(=O)Cc1ccc(Br)cc1	-	.
COc1ccc(CN2C(=O)c3ccccc3C(/C=N\OCc3ccc(F)cc3)C2=O)cc1 (configuration not stated)	-	59.2
CNC(=O)c1cc2c(s1)-c1ccccc1CC2	56.9	.
CCNc1nc2c(c(=O)[nH]c(=O)n2C)n1Cc1ccc(F)cc1	-	-
COc1ccc(CC(=O)Nc2cccc(-c3ccc4nncn4n3)c2)cc1OC	-	.
Fc1ccc(-c2nc3ccccc3[nH]2)cc1	-	.
COc1ccc(-c2nc(C#N)c(N3CCC(C(N)=O)CC3)o2)cc1	-	89.9
SMILES	RmlCD inh 1536	YopH PTP inh
COc1ccc(C2=NOC(CNC(=S)N3CCOCC3)C2)cc1 (configuration not stated)	-	.
CC1(C)COC(/C=C/c2ccc([N+](=O)[O-])cc2)=N1	-	52.2
COc1ccccc1CN1C(=O)c2ccncc2C1=O	-	-
COc1cc(C(=O)Nc2nnc(C)s2)c([N+](=O)[O-])cc1OC	-	.
COc1cc(/C=C2/C(=O)c3cccc([N+](=O)[O-])c3C2=O)c(Br)cc1O	-	-
CCOC(=O)c1oc2ccc(Br)cc2c1CSc1nnc(C)s1	-	88.4
O=C(C[n+]1ccc(C(=O)NCCCO)cc1)c1cccc(Br)c1	-	.
Cn1c(N)c(C(=O)c2ccc(C#N)cc2)c(=O)n(C)c1=O	-	-
N#Cc1nc(-c2ccc(OCc3ccccc3)cc2)oc1N1CCC(C(N)=O)CC1	-	-
CCC(=O)Nc1nonc1-c1nc2ccccc2n1CCC(C)C	-	57.4
